Assay outcomes (PubChem)
Sfp PPTase inh – blocks B. subtilis Sfp PPTase activity. Biochemical Sfp PPTase activity, qHTS. Potency, µM, most hits filed as inhibitors. 310,000 compounds, 3.5% hits. AID 1490;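 note: the enzyme is Sfp with the accession as filed and its product quenches rhodamine fluorescence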
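Sfp 15 nM + cpd, 15 min RT; start w/ rhodamine-CoA 5 uM, BHQ-2-YbbR 12.5 uM (final); 50 mM Hepes pH 7.6, 10 mM MgCl2, 0.01% NP-40, 0.01% BSA; read 525/598 nm at 0 and 30 min.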
HP1b chromo inh – inhibitors of HP1-beta chromodomain binding to methylated histone tails; P83916; AlphaScreen HP1-beta / biotin-H3K9me3 peptide binding; Potency, µM (doses to about 114 µM), hits mostly inhibitors; 390,000 compounds, 0.56% hits; note: nearly all actives have a fitted effect of over 70% in size
Target sequence (P83916 whole entry, looked up): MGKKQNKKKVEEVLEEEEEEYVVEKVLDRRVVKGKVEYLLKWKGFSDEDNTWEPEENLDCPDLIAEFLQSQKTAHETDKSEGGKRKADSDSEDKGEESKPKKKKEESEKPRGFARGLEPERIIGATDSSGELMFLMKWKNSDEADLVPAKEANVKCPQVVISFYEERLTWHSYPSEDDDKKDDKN
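Compound inhibition of the preformed complex between 50 nM HP1-beta and 50 nM biotinylated H3K9me3 peptide was read by AlphaScreen. Buffer was PBS pH 7.4 with 0.01% Tween-20. Incubations ran 30 min at room temperature, with 10 ug/mL donor/acceptor beads.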
G9a inh – inhibitors of human histone lysine methyltransferase G9a. Q96KQ7. G9a H3K9 monomethylation, AlphaScreen, 2 h. Potency, µM (doses to about 102 µM), actives largely listed as inhibitors. 350,000 compounds, 8.8% hits; note: nearly all actives have a fitted effect of over 75% in size
Target sequence (Q96KQ7 913-1193 limits assumed): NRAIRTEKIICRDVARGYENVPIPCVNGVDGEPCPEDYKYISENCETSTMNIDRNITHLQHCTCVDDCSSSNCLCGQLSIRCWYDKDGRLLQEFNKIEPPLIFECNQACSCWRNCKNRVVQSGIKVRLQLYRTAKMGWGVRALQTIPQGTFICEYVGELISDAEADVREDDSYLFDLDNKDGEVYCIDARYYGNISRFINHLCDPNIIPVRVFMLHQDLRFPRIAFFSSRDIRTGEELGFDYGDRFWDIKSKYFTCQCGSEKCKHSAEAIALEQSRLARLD
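G9a (20 nM) preincubated 15 min RT with compounds, then 500 nM biotinylated H3K9 peptide and 20 uM SAM added; 2 h RT reaction. Monomethyl-H3K9 product detected by AlphaScreen with anti-H3K9me1 antibody, streptavidin donor and anti-rabbit IgG acceptor beads.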
BAZ2B block – inhibitors of human BAZ2B bromodomain | Q9UIF8 | AlphaScreen BAZ2B-H3K14Ac peptide displacement | Potency, µM (highest dose often 114 µM), hits mostly inhibitors | 360,000 compounds, 4.4% hits; note: nearly all actives have a fitted effect of over 60% in size
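Protein-peptide AlphaScreen: BAZ2B 50 nM, b-H3K14Ac 50 nM, 1x PBS pH 7.4 + 0.01% Tween-20. Preincubation 30 min RT; cpd 30 min RT (top 110 uM); beads 20 min RT, light-protected.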
JMJD2A Tudor – JMJD2A Tudor domain (human) inhibition | O75164 | Potency, µM (titrated, usually from 114 µM), actives largely listed as inhibitors | AlphaScreen JMJD2A-Tudor / H3K4me3 peptide binding | 390,000 compounds, 4.4% hits | AID 504339; note: nearly all actives have a fitted effect of over 50% in size
Large screens that a line does not name were inactive; ! = repeats disagree. Hits are enriched below; roughly 12% of the tested compounds scored in any of these assays. Calls come from the whole dose curve; as a rule, active = well fitted curve in the direction sought with a large enough effect; inconclusive = small, poorly fitted or top-dose-only effect, or another doubt; inactive = no such curve, though single readings can be large; an effect the other way counts as inactive or inconclusive.

O=C(N/N=C/c1ccc(N2CCOCC2)o1)c1cccc([N+](=O)[O-])c1	Sfp PPTase inh 1.1µM, G9a inh 10µM, JMJD2A Tudor inconclusive
CCOc1ccc(OCC)c(NC(=O)CN2CCN(c3cccc(C)c3)C(C)C2)c1 (centres undefined)	Sfp PPTase inh inconclusive, HP1b chromo inh 25.1µM, G9a inh inconclusive, BAZ2B block 50.1µM, JMJD2A Tudor 1.12µM
CSc1ncccc1-c1nc2ccccc2[nH]1	G9a inh 10µM
O=C(NCC1CC1)c1onc(CSc2nc3ccccc3[nH]2)c1C(=O)NCC1CC1	BAZ2B block inconclusive (no result: G9a inh)
Cc1ccccc1-c1n[nH]c(=S)o1	G9a inh 12.6µM, JMJD2A Tudor inconclusive
O=C(O)Cc1cn(-c2ccccc2)nc1-c1ccc(Cl)cc1	Sfp PPTase inh 45µM!
COc1cccc(CN(Cc2cccnc2)S(=O)(=O)c2ccc(-n3cnnn3)c(C)c2)c1OC	G9a inh 25µM, BAZ2B block inconclusive, JMJD2A Tudor inconclusive
Cc1ccc(NNC(=O)c2ccno2)c(C)c1	G9a inh 0.79µM
CCCCCCC1=Cc2cc(OC)c(OC)cc2C(C(C(C)=O)C(=O)OCC)O1 (centres undefined)	none (no result: HP1b chromo inh, G9a inh, BAZ2B block, JMJD2A Tudor)
C=C1CN(CC(=O)OC)S(=O)(=O)c2ccccc21	JMJD2A Tudor 89µM!
CCOC(=O)c1cc(-c2ccc(F)cc2)n(CCC(=O)Nc2nc3ccc(OC)cc3s2)c1C	BAZ2B block inconclusive, JMJD2A Tudor 56µM (no result: Sfp PPTase inh)
COc1ccc(C(NC(=O)CN2C(=O)NC3(CCc4ccccc43)C2=O)c2ccccc2)cc1 (centres undefined)	none (no result: Sfp PPTase inh)
O=C(COC(=O)c1ccccc1NC(=O)c1ccco1)Nc1ncc(Cl)cc1Cl	Sfp PPTase inh inconclusive, G9a inh inconclusive
COc1ccc(/C=N/NC(=O)Cn2nc(C)c([N+](=O)[O-])c2C)cc1	JMJD2A Tudor 79µM
COc1cc(CNCc2ccc(OC)cc2OC)cc(OC)c1	BAZ2B block inconclusive, JMJD2A Tudor 28µM
COc1ccc2oc(C(=O)OCC(=O)N3CCN(S(=O)(=O)c4ccccc4)CC3)c(C)c2c1	G9a inh 50.1µM (no result: Sfp PPTase inh)
CCOC(=O)c1c(CSc2nc(C)cc(C)c2C#N)n(C)c2cc(Br)c(OC(C)=O)cc12	none
COC(=O)c1cnn2c(C)c(Cc3c(C)cc(C)cc3C)c(C)nc12	none (no result: Sfp PPTase inh)
O=C(NCCCN1CCOCC1)c1onc(CSc2nc3ccccc3[nH]2)c1C(=O)NCCCN1CCOCC1	G9a inh 50µM
COC(=O)NC(c1ccco1)C(C(C)=O)C(=O)OC (centres undefined)	none (no result: HP1b chromo inh, G9a inh, BAZ2B block, JMJD2A Tudor)
COc1ccc(NC(=O)c2ccc3c(SCC(=O)O)c4c(nc3c2)CCCC4)c(OC)c1	Sfp PPTase inh inconclusive, G9a inh 50µM, BAZ2B block inconclusive, JMJD2A Tudor inconclusive
Cc1ccc2c(Cl)cc(Cl)c(OCC(=O)NCc3ccco3)c2n1	Sfp PPTase inh inconclusive, BAZ2B block 40µM (no result: HP1b chromo inh, JMJD2A Tudor)
O=C1CCC/C(=N\NC(=O)c2ccc(NS(=O)(=O)c3ccc(Br)cc3)cc2)C1	Sfp PPTase inh inconclusive, G9a inh 79µM
O=S(=O)(c1ccc(NC(=S)NCCc2ccccc2)cc1)N1CCOCC1	none
Cc1cc(C)c(OCCOCCN(C)C)c(Br)c1	HP1b chromo inh inconclusive, G9a inh 10µM, BAZ2B block inconclusive, JMJD2A Tudor 25µM
Cc1nc(Nc2ccc(S(N)(=O)=O)cc2)sc1-c1ccccc1	G9a inh 32µM, BAZ2B block inconclusive, JMJD2A Tudor inconclusive
Cc1cc(C)cc(NC(=O)c2cnn(-c3ccc(C)c(C)c3)c2C2CCNCC2)c1	G9a inh inconclusive (no result: Sfp PPTase inh)
O=C(Cc1ccc(S(=O)(=O)N2CCOCC2)s1)N1CCN(c2cccc(C(F)(F)F)c2)CC1	none
CCCc1[nH]n(-c2ccc([N+](=O)[O-])cc2)c(=O)c1C(C)=NCc1ccncc1	G9a inh 35.5µM, JMJD2A Tudor inconclusive
CC(=O)N1CCc2c(sc(NC(=O)C3COc4ccccc4O3)c2C(N)=O)C1 (centres undefined)	Sfp PPTase inh 32µM (no result: G9a inh)
O=C(O)c1cc(S(=O)(=O)N2CCCCC2)ccc1N1CCCCC1	G9a inh inconclusive (no result: Sfp PPTase inh)
COc1ccc(-c2nc(CSc3nncn4c3cc3oc(C)cc34)c(C)o2)cc1	none (no result: Sfp PPTase inh)
Cc1ccc(C(=O)NC(=S)NNC(=O)c2cccc([N+](=O)[O-])c2)cc1	none (no result: G9a inh)
Cc1nc2c(-c3ccccc3)c(C)nn2c(C)c1CCC(=O)N1CCN(c2ccc(F)cc2)CC1	none (no result: Sfp PPTase inh)
CC(=O)C1=C(NC(=O)c2ccc(C(F)(F)F)cc2)C[C@@H]2[C@H]1C2(C)C	none
CCCCN1CC2([N+](=O)[O-])C=CC(=O)C([N+](=O)[O-])(C1)C2CC(=O)c1ccccc1 (centres undefined)	G9a inh 45µM
Cc1ccc(C2C(C#N)=C(N)Oc3n[nH]c(-c4cccnc4)c32)o1 (centres undefined)	G9a inh 79µM, BAZ2B block inconclusive
CCc1ccc(S(=O)(=O)O)cc1	none (no result: HP1b chromo inh, BAZ2B block, JMJD2A Tudor)
O=C(O)c1ccc(Cl)c(S(=O)(=O)Nc2ccccc2Cc2ccccc2)c1	G9a inh 79.4µM
CCn1c(CSc2nnc(-c3cccnc3)n2-c2ccccc2C)nc2cc(C(=O)O)ccc21	Sfp PPTase inh inconclusive, G9a inh 13µM, BAZ2B block inconclusive (no result: HP1b chromo inh, JMJD2A Tudor)
CC(OC(=O)c1cc(=O)[nH]c2ccccc12)C(=O)NC1CCCC1 (centres undefined)	none (no result: Sfp PPTase inh)
COc1ccccc1N1CCN(c2nc3c(S(=O)(=O)c4ccccc4)nnn3c3ccc(Cl)cc23)CC1	none (no result: Sfp PPTase inh)
CCSC1=NC2(CCN(C(=O)NC3CCCCC3)CC2)N=C1c1ccc(C)c(C)c1	none (no result: Sfp PPTase inh)
CN1CCN(C(=S)C(=O)Nc2ccccc2)CC1	Sfp PPTase inh 50µM
CN1CCN(C(c2ccccc2Cl)c2sc3nc(-c4ccco4)nn3c2O)CC1 (centres undefined)	none (no result: Sfp PPTase inh)
COc1cc(C)ccc1NC(=O)Cc1csc(NC(=O)Nc2ccccc2OC)n1	G9a inh 12.6µM, BAZ2B block inconclusive (no result: Sfp PPTase inh)
CCN(CC)Cc1c(O)ccc2cc(-c3nc4ccccc4n3C)c(=O)oc12	Sfp PPTase inh inconclusive
Cc1cnc(C(=O)OCC(=O)N=c2sccn2Cc2ccccc2Cl)cn1	none
Cc1cc(N2CCOCC2)ccc1/C=C1\SC(=O)N(C(C)C)C1=O	none
Cc1cc(C)cc(NC(=O)Nc2cc(S(=O)(=O)N(C)C)ccc2C)c1	none
COc1ccccc1Nc1nc(NCCCN(C)C)nc(N)c1[N+](=O)[O-]	G9a inh 50µM, BAZ2B block inconclusive, JMJD2A Tudor inconclusive
O=[S+]([O-])(c1ccc2c(c1)OCCO2)N1CCN([S+](=O)([O-])c2ccccc2Br)CC1	none (no result: Sfp PPTase inh, HP1b chromo inh, G9a inh, BAZ2B block)
COc1ccc(Cl)cc1NC(=O)c1cc(S(=O)(=O)N2CCc3ccccc32)cn1C	G9a inh inconclusive, BAZ2B block inconclusive, JMJD2A Tudor inconclusive (no result: Sfp PPTase inh)
CC(=O)c1cccc(S(=O)(=O)Nc2ccc(N3CCOCC3)cc2)c1	G9a inh 50µM
C/C(=N\Nc1ccc(S(=O)(=O)Nc2ccc(Cl)cc2)cc1[N+](=O)[O-])c1ccc(N2CCOCC2)cc1	HP1b chromo inh inconclusive, G9a inh 8.9µM, BAZ2B block 7.9µM, JMJD2A Tudor 5µM
O=[N+]([O-])c1ccc(S(=O)(=O)NN=C2CCCCC2)cc1	none (no result: Sfp PPTase inh, G9a inh, BAZ2B block)
